From PubChem BioAssay (NCATS)
The source made the active and inactive calls. How the calls were made is not given here.

Conditions: Ebola virus entry assay, blue channel fluorescence

Compound | AC50 | outcome
CCc1nc(N)nc(N)c1-c1ccc(Cl)cc1 | 39.8 µM (active) | 
Clc1ccc(C(c2ccccc2Cl)C(Cl)Cl)cc1 (stereo not given) | 31.6 µM (active) | 
Nc1cccc2c1CN(C1CCC(=O)NC1=O)C2=O (stereo not given) |  | inactive
C=C[C@H]1CN2CC[C@H]1C[C@@H]2[C@@H](O)c1ccnc2ccc(OC)cc12 | 20 µM (active) | 
Nc1nc(N)c2nc(-c3ccccc3)c(N)nc2n1 |  | inactive
CC[C@H](C)C(=O)O[C@H]1C[C@@H](C)C=C2C=C[C@H](C)[C@H](CC[C@@H]3C[C@@H](O)CC(=O)O3)[C@H]21 |  | inactive
CC(COc1ccccc1)N(CCCl)Cc1ccccc1 (stereo not given) | 28.2 µM (active) | 
Cc1nccn1CC1CCc2c(c3ccccc3n2C)C1=O (stereo not given) | 22.4 µM (active) | 
CNC1(C)C2CCC(C2)C1(C)C (stereo not given) | 39.8 µM (active) | 
NNc1nncc2ccccc12 |  | inactive
CNC(=O)c1cc(Oc2ccc(NC(=O)Nc3ccc(Cl)c(C(F)(F)F)c3)cc2)ccn1 | 39.8 µM (active) | 
Cc1ccc(C)c(OCCCC(C)(C)C(=O)O)c1 |  | inactive
CCC(C)(C)C(=O)O[C@H]1C[C@@H](C)C=C2C=C[C@H](C)[C@H](CC[C@@H]3C[C@@H](O)CC(=O)O3)[C@H]21 |  | inactive
Cc1ccc(S(=O)(=O)NC(=O)NN2CC3CCCC3C2)cc1 (stereo not given) |  | inactive
CCCN1C[C@H](CSC)C[C@@H]2c3cccc4[nH]cc(c34)C[C@H]21 | 11.2 µM (active) | 
CN1CCC[C@@H]1Cc1c[nH]c2ccc(CCS(=O)(=O)c3ccccc3)cc12 | 25.1 µM (active) | 
O=C1[C@H](CC[C@H](O)c2ccc(F)cc2)[C@@H](c2ccc(O)cc2)N1c1ccc(F)cc1 | 28.2 µM (active) | 
COc1c(C)c2c(c(O)c1C/C=C(\C)CCC(=O)O)C(=O)OC2 |  | inactive
C=C(CC)C(=O)c1ccc(OCC(=O)O)c(Cl)c1Cl | 14.1 µM (active) | 
CN(C)CC[C@@H](c1ccc(Br)cc1)c1ccccn1 | 39.8 µM (active) | 

Compound | AC50 | outcome
CCOC(=O)C1(c2ccccc2)CCN(CCC(C#N)(c2ccccc2)c2ccccc2)CC1 | 14.1 µM (active) | 
Oc1ccc(C2CNCCc3c2cc(O)c(O)c3Cl)cc1 (stereo not given) |  | inactive
CC1(C)S[C@@H]2[C@H](NC(=O)Cc3ccccc3)C(=O)N2[C@H]1C(=O)O (tested in a mixture with another compound) |  | inactive
COc1cc2nc(N3CCN(C(=O)C4CCCO4)CC3)nc(N)c2cc1OC (stereo not given) | 35.5 µM (active) | 
CC(=O)[C@]1(O)Cc2c(O)c3c(c(O)c2[C@@H](O[C@H]2C[C@H](N)[C@H](O)[C@H](C)O2)C1)C(=O)c1ccccc1C3=O | 14.1 µM (active) | 
C#C[C@]1(O)CC[C@H]2[C@@H]3CCC4=Cc5oncc5C[C@]4(C)[C@H]3CC[C@@]21C | 7.94 µM (active) | 
C=C(c1ccc(C(=O)O)cc1)c1cc2c(cc1C)C(C)(C)CCC2(C)C |  | inactive
C[C@](N)(Cc1ccc(O)c(O)c1)C(=O)O | 15.8 µM (active) | 
C#Cc1cccc(Nc2ncnc3cc(OCCOC)c(OCCOC)cc23)c1 |  | inactive
CCn1cc(C(=O)O)c(=O)c2cc(F)c(N3CCNCC3)cc21 |  | inactive
CCC1=C[C@@H]2CN(C1)Cc1c([nH]c3ccccc13)[C@@](C(=O)OC)(c1cc3c(cc1OC)N(C)[C@H]1[C@@](O)(C(=O)OC)[C@H](OC(C)=O)[C@]4(CC)C=CCN5CC[C@]31[C@@H]54)C2 | 7.94 µM (active) | 
Nc1ccc(O)c(C(=O)O)c1 | 28.2 µM (active) | 
CN(C/C=C/C#CC(C)(C)C)Cc1cccc2ccccc12 | 28.2 µM (active) | 
O=C1Nc2ccc(Cl)cc2[C@@](C#CC2CC2)(C(F)(F)F)O1 | 17.8 µM (active) | 
COc1c(C)c2c(c(O)c1C/C=C(\C)CCC(=O)OCCN1CCOCC1)C(=O)OC2 |  | inactive
Cc1cn([C@H]2C[C@H](N=[N+]=[N-])[C@@H](CO)O2)c(=O)[nH]c1=O |  | inactive
C[C@H]1O[C@H](O[C@H]2[C@H](O)[C@@H](O)[C@@H](O[C@H]3[C@H](O)[C@@H](O)[C@H](O)O[C@@H]3CO)O[C@@H]2CO)[C@H](O)[C@@H](O)[C@@H]1N[C@H]1C=C(CO)[C@@H](O)[C@H](O)[C@H]1O |  | inactive
NC1[C@H]2CN(c3nc4c(cc3F)c(=O)c(C(=O)O)cn4-c3ccc(F)cc3F)C[C@@H]12 (stereo not given in full) |  | inactive
CCC(C)n1ncn(-c2ccc(N3CCN(c4ccc(OC[C@H]5CO[C@](Cn6cncn6)(c6ccc(Cl)cc6Cl)O5)cc4)CC3)cc2)c1=O (stereo not given in full) |  | inactive
CCOC(=O)C1=C(C)NC(C)=C(C(=O)OC)C1c1cccc(Cl)c1Cl (stereo not given) |  | inactive

Conditions: Ebola virus entry assay, ratio channel

Compound | outcome | AC50
CCc1nc(N)nc(N)c1-c1ccc(Cl)cc1 | inactive | 
Clc1ccc(C(c2ccccc2Cl)C(Cl)Cl)cc1 (stereo not given) |  | 22.4 µM (active)
Nc1cccc2c1CN(C1CCC(=O)NC1=O)C2=O (stereo not given) | inactive | 
C=C[C@H]1CN2CC[C@H]1C[C@@H]2[C@@H](O)c1ccnc2ccc(OC)cc12 | inactive | 
Nc1nc(N)c2nc(-c3ccccc3)c(N)nc2n1 | inactive | 
CC[C@H](C)C(=O)O[C@H]1C[C@@H](C)C=C2C=C[C@H](C)[C@H](CC[C@@H]3C[C@@H](O)CC(=O)O3)[C@H]21 | inactive | 
CC(COc1ccccc1)N(CCCl)Cc1ccccc1 (stereo not given) |  | 17.8 µM (active)
Cc1nccn1CC1CCc2c(c3ccccc3n2C)C1=O (stereo not given) |  | 22.4 µM (active)
CNC1(C)C2CCC(C2)C1(C)C (stereo not given) | inactive | 
NNc1nncc2ccccc12 | inactive | 
CNC(=O)c1cc(Oc2ccc(NC(=O)Nc3ccc(Cl)c(C(F)(F)F)c3)cc2)ccn1 | inactive | 
Cc1ccc(C)c(OCCCC(C)(C)C(=O)O)c1 | inactive | 
CCC(C)(C)C(=O)O[C@H]1C[C@@H](C)C=C2C=C[C@H](C)[C@H](CC[C@@H]3C[C@@H](O)CC(=O)O3)[C@H]21 |  | 7.08 µM (active)
Cc1ccc(S(=O)(=O)NC(=O)NN2CC3CCCC3C2)cc1 (stereo not given) | inactive | 
CCCN1C[C@H](CSC)C[C@@H]2c3cccc4[nH]cc(c34)C[C@H]21 |  | 7.94 µM (active)
CN1CCC[C@@H]1Cc1c[nH]c2ccc(CCS(=O)(=O)c3ccccc3)cc12 |  | 25.1 µM (active)
O=C1[C@H](CC[C@H](O)c2ccc(F)cc2)[C@@H](c2ccc(O)cc2)N1c1ccc(F)cc1 | inactive | 
COc1c(C)c2c(c(O)c1C/C=C(\C)CCC(=O)O)C(=O)OC2 | inactive | 
C=C(CC)C(=O)c1ccc(OCC(=O)O)c(Cl)c1Cl |  | 15.8 µM (active)
CN(C)CC[C@@H](c1ccc(Br)cc1)c1ccccn1 | inactive | 

Compound | outcome | AC50
CCOC(=O)C1(c2ccccc2)CCN(CCC(C#N)(c2ccccc2)c2ccccc2)CC1 |  | 10 µM (active)
Oc1ccc(C2CNCCc3c2cc(O)c(O)c3Cl)cc1 (stereo not given) | inactive | 
CC1(C)S[C@@H]2[C@H](NC(=O)Cc3ccccc3)C(=O)N2[C@H]1C(=O)O (tested in a mixture with another compound) | inactive | 
COc1cc2nc(N3CCN(C(=O)C4CCCO4)CC3)nc(N)c2cc1OC (stereo not given) | inactive | 
CC(=O)[C@]1(O)Cc2c(O)c3c(c(O)c2[C@@H](O[C@H]2C[C@H](N)[C@H](O)[C@H](C)O2)C1)C(=O)c1ccccc1C3=O |  | 12.6 µM (active)
C#C[C@]1(O)CC[C@H]2[C@@H]3CCC4=Cc5oncc5C[C@]4(C)[C@H]3CC[C@@]21C |  | 6.31 µM (active)
C=C(c1ccc(C(=O)O)cc1)c1cc2c(cc1C)C(C)(C)CCC2(C)C | inactive | 
C[C@](N)(Cc1ccc(O)c(O)c1)C(=O)O |  | 22.4 µM (active)
C#Cc1cccc(Nc2ncnc3cc(OCCOC)c(OCCOC)cc23)c1 | inactive | 
CCn1cc(C(=O)O)c(=O)c2cc(F)c(N3CCNCC3)cc21 | inactive | 
CCC1=C[C@@H]2CN(C1)Cc1c([nH]c3ccccc13)[C@@](C(=O)OC)(c1cc3c(cc1OC)N(C)[C@H]1[C@@](O)(C(=O)OC)[C@H](OC(C)=O)[C@]4(CC)C=CCN5CC[C@]31[C@@H]54)C2 |  | 2.51 µM (active)
Nc1ccc(O)c(C(=O)O)c1 | inactive | 
CN(C/C=C/C#CC(C)(C)C)Cc1cccc2ccccc12 | inactive | 
O=C1Nc2ccc(Cl)cc2[C@@](C#CC2CC2)(C(F)(F)F)O1 |  | 22.4 µM (active)
COc1c(C)c2c(c(O)c1C/C=C(\C)CCC(=O)OCCN1CCOCC1)C(=O)OC2 | inactive | 
Cc1cn([C@H]2C[C@H](N=[N+]=[N-])[C@@H](CO)O2)c(=O)[nH]c1=O | inactive | 
C[C@H]1O[C@H](O[C@H]2[C@H](O)[C@@H](O)[C@@H](O[C@H]3[C@H](O)[C@@H](O)[C@H](O)O[C@@H]3CO)O[C@@H]2CO)[C@H](O)[C@@H](O)[C@@H]1N[C@H]1C=C(CO)[C@@H](O)[C@H](O)[C@H]1O | inactive | 
NC1[C@H]2CN(c3nc4c(cc3F)c(=O)c(C(=O)O)cn4-c3ccc(F)cc3F)C[C@@H]12 (stereo not given in full) | inactive | 
CCC(C)n1ncn(-c2ccc(N3CCN(c4ccc(OC[C@H]5CO[C@](Cn6cncn6)(c6ccc(Cl)cc6Cl)O5)cc4)CC3)cc2)c1=O (stereo not given in full) | inactive | 
CCOC(=O)C1=C(C)NC(C)=C(C(=O)OC)C1c1cccc(Cl)c1Cl (stereo not given) | inactive | 
